Several values for one entry are separate records, joined by “and”; a condition that tells them apart may be missing. Equal entries are not always repeated. Records with an inconclusive call do not appear. Where a call stands in place of a potency, no number is given. Activity calls are given as the source filed them. Calls come from the whole dose curve; as a rule, active = well fitted inhibition curve with a large enough effect; inconclusive = small, poorly fitted or top-dose-only effect; inactive = no such curve, though single readings can be large or run the other way.
Each molecule was assayed against Nuclear receptor ROR-gamma (Homo sapiens) (UniProt P51449) (assay: qHTS assay for small molecule antagonists of the retinoid-related orphan receptor gamma (ROR-gamma) signaling pathway (AID 651802; note: nearly all actives have a fitted effect of over 60% in size)). Conditions: ROR-gamma antagonist cell reporter assay; series mostly up to 92.2 µM.
Chain of Nuclear receptor ROR-gamma (Homo sapiens) (P51449 whole entry, looked up): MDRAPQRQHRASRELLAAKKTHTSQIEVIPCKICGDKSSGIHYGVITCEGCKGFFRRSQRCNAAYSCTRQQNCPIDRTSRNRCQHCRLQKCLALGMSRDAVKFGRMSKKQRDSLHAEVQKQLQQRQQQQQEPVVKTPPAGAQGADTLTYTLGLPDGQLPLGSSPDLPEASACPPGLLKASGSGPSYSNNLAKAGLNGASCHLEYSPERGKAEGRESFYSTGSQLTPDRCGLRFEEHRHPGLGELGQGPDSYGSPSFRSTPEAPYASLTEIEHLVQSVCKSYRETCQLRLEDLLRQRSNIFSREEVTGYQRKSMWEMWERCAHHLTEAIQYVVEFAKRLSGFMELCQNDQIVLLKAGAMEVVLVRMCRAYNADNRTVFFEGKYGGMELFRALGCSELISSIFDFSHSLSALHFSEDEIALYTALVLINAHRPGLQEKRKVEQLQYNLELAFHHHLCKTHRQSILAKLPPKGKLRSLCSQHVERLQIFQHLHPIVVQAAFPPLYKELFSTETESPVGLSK
Source text: National Center for Advancing Translational Sciences [NCATS]
NIH Chemical Genomics Center [NCGC]
National Institutes of Environmental Health Sciences [NIEHS]
National Toxicology Program [NTP]
Nuclear steroid hormone receptors are involved in many biological processes including inflammatory responses, cell proliferation, and apoptosis. Environmental factors or compounds disrupting these nuclear receptor pathways and gene expression may promote susceptibility to immunotoxicants and autoimmune diseases. One important group of these expression factors are the retinoid-related orphan receptors. To assess compounds that may interfere with the retinoid-related orphan receptor gamma (ROR-gamma) transcription factor, a cell-based luciferase assay was used.
The CHO cell-based assay utilizes a TET-inducible ROR expression factor and ROR response element-LUC reporter gene. Reporter activity was induced using doxycycline and measured after 16hr incubation. Luminescence was read using Viewlux (PerkinElmer), where a decrease in reporter activity would show a decrease in luminescence.
1,000 cells in 4 uL/well were dispensed into white wall/solid bottom 1536-well plates using a Multidrop Combi (Thermo Scientific) dispenser. Following transfer of 23 nL compound or DMSO vehicle by a pin tool, the plates were treated with 1 ul doxycycline to induce reporter gene activity. After 16hr incubation at 37C and 5% CO2, 5uL one-glo (promega) was added to each plate and following 30 min incubation at room temperature, luminescence was quantified on a ViewLux (PerkinElmer) plate reader.
Potency is the fitted concentration of half-maximal effect.

Structure (SMILES)	Potency
c1ccc2cc3c(cc2c1)-c1cccc2cccc-3c12	inactive
CCCCCCCCn1sccc1=O	11.9 µM (active)
c1c[nH]cn1	inactive
Cc1ccc(N)c([N+](=O)[O-])c1	inactive
N#CC(Cl)Cl	33.5 µM (active)
ClC1=C(Cl)C(Cl)(Cl)C(Cl)=C1Cl	13.3 µM (active)
C(=NC1CCCCC1)=NC1CCCCC1	18.8 µM (active)
C#CCO	inactive
CC(C)CC(C)Nc1ccc(Nc2ccccc2)cc1 (configuration not stated)	37.6 µM (active)
NC(N)=S	inactive
ClC1=C(Cl)C2(Cl)C3C(Cl)C(Cl)CC3C1(Cl)C2(Cl)Cl (configuration not stated)	37.6 µM (active)
OCC(CBr)(CBr)CBr	inactive
CCCCC(CC)COC(=O)CCCCC(=O)OCC(CC)CCCC (configuration not stated)	inactive
O=C1C2(Cl)C3(Cl)C4(Cl)C(Cl)(Cl)C5(Cl)C3(Cl)C1(Cl)C5(Cl)C24Cl (configuration not stated)	9.44 µM (active) and 10.6 µM (active)
[CH3][Hg][Cl]	6.68 µM (active)
Cc1cccc(C)c1	inactive
Cc1c(N)cccc1N	inactive
O=C1OC(=O)c2c(Br)c(Br)c(Br)c(Br)c21	inactive
O=C(O)C1C(C(=O)O)C2(Cl)C(Cl)=C(Cl)C1(Cl)C2(Cl)Cl (configuration not stated)	inactive

Structure (SMILES)	Potency
Clc1ccc(C(c2ccc(Cl)cc2)C(Cl)Cl)cc1	37.6 µM (active)
O=Nc1ccc(Nc2ccccc2)cc1	7.5 µM (active)
C=CC(=O)OCC(CO)(COC(=O)C=C)COC(=O)C=C	4.22 µM (active)
CC(C)(C)C(=O)C1C(=O)c2ccccc2C1=O	21.1 µM (active)
[Cd+2].[Cl-].[Cl-]	3.35 µM (active)
O=[N+]([O-])C(Br)Br	18.8 µM (active)
O=NO	inactive
CC(CCl)OC(C)CCl (configuration not stated)	inactive
CN(C)c1ccc(N=O)cc1	7.5 µM (active)
CN(C)CCCCCCN(C)C	inactive
[O-][N+](=Nc1ccccc1)c1ccccc1	inactive
Oc1cc(Cl)cc(Cl)c1Cl	18.8 µM (active)
Nc1ccccc1C(=O)OCCc1ccccc1	inactive
c1ccc2c(c1)ccc1ncccc12	inactive
O=[N+]([O-])c1cc(C(F)(F)F)cc([N+](=O)[O-])c1Cl	inactive
Cc1cc(C)c(N)cc1C	inactive
FC(F)(F)c1ccc(Cl)cc1	inactive
O=C(CCl)c1ccccc1	16.8 µM (active)
